# GLP1R cytotox – cytotoxicity in counter-screen for GLP-1R inverse agonists; HEK293 cAMP-luciferase reporter cells, luminescence, 24 h; AID 624418; Potency, µM (top dose mostly 38.3 µM), inactives show at the top dose activity change, negative = inhibition, actives largely listed as inhibitors; actives 0.13% (n = 410,000);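 also: loss of luciferase light is scored as toxicity; potency is read from the fitted curve at half-maximal effect; % is scaled to controls: 0 for no effect and ±100 for the full control effect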
#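 Here, cytotoxicity is scored as loss of luminescence. The MLSMR collection was tested on cells seeded in medium containing 10% Nu serum, with a 24 hr compound exposure preceded by 12 hours of culture.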
# DRD3 antagonist – D3 dopamine receptor (human) antagonism; max response, negative = inhibition, %; actives 2.5% (n = 360,000); D3R cells, DiscoveRx beta-arrestin luminescence, antagonist mode; stronger effect = lower value; P35462; in the data active = max response below about -50%; inconclusive = no clear call, values can overlap the other calls; also: % is scaled to controls: 0 for no effect and ±100 for the full control effect
# Target sequence (P35462 whole entry, looked up): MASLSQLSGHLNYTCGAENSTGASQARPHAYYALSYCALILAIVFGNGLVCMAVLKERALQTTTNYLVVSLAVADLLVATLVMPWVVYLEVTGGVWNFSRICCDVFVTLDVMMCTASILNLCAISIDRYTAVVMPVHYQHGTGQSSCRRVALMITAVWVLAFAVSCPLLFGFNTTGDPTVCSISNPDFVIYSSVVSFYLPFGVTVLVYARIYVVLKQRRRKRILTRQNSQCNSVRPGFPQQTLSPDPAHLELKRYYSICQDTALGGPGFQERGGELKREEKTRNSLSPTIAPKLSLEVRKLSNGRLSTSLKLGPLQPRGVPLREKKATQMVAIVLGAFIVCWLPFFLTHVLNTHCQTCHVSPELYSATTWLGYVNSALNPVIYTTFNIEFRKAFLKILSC
#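 Cells expressing the human receptor were seeded at 1500 cells/well, incubated overnight at 37 degrees C in 5% CO2, then exposed to library compounds with dopamine controls for 90 minutes at 37 degrees C before luminescent detection.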
# GLP-1R inv ag – inverse agonists of human GLP-1 receptor; actives 1.6% (n = 410,000); AID 624417; HEK293 GLP-1R CRE-luciferase, luminescence, 24 h; GLP-1R form is constitutively active; Potency, µM (titrated, usually from 38.3 µM), for inactives: at the highest dose activity change, negative = inhibition, usual class: inhibitors; P43220; also: potency is read from the fitted curve at half-maximal effect; % is scaled to controls: 0 for no effect and ±100 for the full control effect; nearly all actives have a fitted effect of over 55% in size
#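 Assay principle: reduced luminescence from a cAMP-responsive reporter in HEK293 cells co-expressing a constitutively active GLP-1R. Conditions: 24 hr compound incubation, 37 deg C, 5% CO2.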
# DRD3 agonist – agonists of human D3 dopamine receptor; P35462; D3R DiscoveRx beta-arrestin cells, luminescence, 90 min; max activation, %; actives 0.58% (n = 410,000); AID 652048; in the data active = max activation above about 30%; also: 0% is about no effect
#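 Agonist mode: compounds and dopamine controls were applied to plated cells for 90 min at 37 degrees C after an overnight attachment at 1500 cells/well. Luminescent read-out followed 30 - 60 minutes at room temperature with DiscoveRx detection reagent.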
# ClpP mod – qHTS Assay for Activators of ClpP; ATP-dependent Clp protease proteolytic subunit (Bacillus subtilis (strain 168)), P80244; purified B. subtilis ClpP, FRET peptide cleavage, 20 min; Potency, µM (doses to about 57.5 µM), without a hit: top-dose activity change, negative = active; actives 1.9% (n = 340,000); AID 651965, 2013; active = well fitted falling curve with a large enough effect; inconclusive = small, poorly fitted or top-dose-only effect; inactive = no such curve, though single readings can be large or run the other way; also: potency is read from the fitted curve at half-maximal effect; the source files actives as falling curves though it sought activators and does not explain the sign; nearly all actives have a fitted effect of over 65% in size
# Target sequence (P80244 whole entry, looked up): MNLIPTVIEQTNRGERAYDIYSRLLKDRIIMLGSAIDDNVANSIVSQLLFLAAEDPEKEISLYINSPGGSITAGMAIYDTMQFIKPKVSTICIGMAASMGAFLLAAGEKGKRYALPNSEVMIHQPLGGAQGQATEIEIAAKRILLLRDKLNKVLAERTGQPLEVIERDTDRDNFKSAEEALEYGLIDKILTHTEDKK
#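 FRET quenching reversal measured ClpP activation: 10 microg/mL B. subtilis ClpP at pH 8 with the FRET-FV decapeptide, read at 430 nm after 320 nm excitation. The 20-min minus 0-min signal was scaled between DMSO/no-enzyme wells and ADEP (5.8 microM final).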
# GLP-1R agonist – activates the human GLP-1 receptor. HEK293 GLP-1R CRE-luciferase, luminescence, 4-6 h; cells express a hypersensitive GLP-1R form. P43220. actives 0.007% (n = 380,000). Potency, µM (series often up to 45.6 µM), inactives show top-dose activation, hits mostly activators. AID 624172; also: potency is read from the fitted curve at half-maximal effect; % of control where 0% means no effect
# Active calls of the source: *; ? = inconclusive; · = no result given. Compounds with a hit are over-represented: about 5.7% of the library has one in this group of screens. Unless noted, calls follow the shape of the dose curve; as a rule, active = well fitted curve in the direction sought with a large enough effect; inconclusive = small, poorly fitted or top-dose-only effect, or another doubt; inactive = no such curve, though single readings can be large; an effect the other way counts as inactive or inconclusive.
SMILES,GLP1R cytotox,DRD3 antagonist,GLP-1R inv ag,DRD3 agonist,ClpP mod,GLP-1R agonist
COc1ccccc1CNC(=O)C(Cc1ccccc1)NS(=O)(=O)c1ccc2c(c1)CCN2C(C)=O (stereo not given),-2%,·,2%,1,-1%,·
CCCCCn1c(=O)[nH]c2cc(C(=O)NCCCN3CCC(C)CC3)ccc2c1=O,-25%,?,-15%,-2,28µM*,-8%
Cc1ccc2[nH]c3c(c2c1)CCN(C)C3,16%,-60*,-23%,-20,0%,-5%
O=C(Nc1cc(-c2nc3cc(Cl)ccc3o2)ccc1Cl)c1cc2ccccc2o1,0%,·,11%,8,1%,1%
COc1ccc(Br)cc1C1NC(c2ccc3c(c2)OCO3)=CC(c2ccccc2O)N1 (stereo not given),·,·,·,·,-5%,·
CN(C)/N=C/c1cc([N+](=O)[O-])ccc1O,-28%,-61*,19%,-12,·,-1%
CN(C)c1ccc(-c2ccnc3c2CC(C)(C(=O)NCC2CCOCC2)O3)cc1 (stereo not given),-17%,-24,-9%,-8,5%,7%
CC(C)c1nnc(NC(=O)C2CCN(C(=O)Nc3ccc(Cl)cc3)CC2)s1,-6%,6,4µM*,-1,·,14%
CCc1ccc(-n2nc(CO)c(C(=O)NCCCc3ccccc3)n2)cc1,1%,·,4%,0,28µM*,·
Cc1ccccc1Cn1c2ccccc2c2cnn(CC(=O)NCCCc3ccccc3)c(=O)c21,0%,·,-8%,-5,-17%,·
Cc1nnc2c3ccccc3nc(N3CCN(c4cccc(Cl)c4)CC3)n12,-7%,·,-15%,10,-5%,·
CNc1c(Cl)cc(/C=C2\C=Cc3ccccc32)cc1Cl,·,·,·,·,-2%,·
COc1cc(CNCCCSc2nnnn2C)cc(Br)c1OC,4%,·,-6%,-14,0%,·
C/C(CC(=O)Nc1ccc(N(C)C)cc1)=N\NC(=O)c1ccc(Cl)cc1Cl,16%,13,8%,-1,1%,1%
CCOC(=O)c1c(NC(=O)Nc2ccccc2)sc(C)c1C,2%,1,0%,-20,20µM*,-5%
Cc1ccccc1N1C(N)=NC(N)=NC1(C)C,-8%,32,17%,0,-3%,3%
Cc1ccc(CSc2nnc(CCCCCNC(=O)OC(C)(C)C)o2)cc1,16%,-9,?,10,·,21%
Cc1c(C(=O)N2CCN(CCc3ccccc3)CC2)oc2ccccc12,-18%,-86*,?,-26,-1%,5%
Cc1ccccc1C(=O)N(Cc1nc2ccccc2c(=O)[nH]1)C1CCCC1,-7%,18,13µM*,4,·,8%
CCC(C)(C)NC(=O)c1ccccc1Oc1ccccc1,-10%,3,14µM*,-9,·,13%
Cc1ccc(S(=O)(=O)NCCNS(=O)(=O)c2ccc(C)cc2)cc1,-1%,12,-23%,4,-1%,4%
Cc1ccc(NC(=O)Cn2c(=O)c3ccc(Cl)cc3n3nncc23)cc1,0%,·,-1%,9,2%,-2%
CC(C)(C)c1ccc(OCCCNCc2ccccc2)cc1,?,?,?,-25,1%,0%
CCn1c(=O)c2cc(C(=O)N(CCCOC(C)C)Cc3ccco3)sc2c2ccccc21,4%,·,?,5,4%,0%
CN(C)CCCCOc1ccccc1-c1ccccc1,-19%,-77*,0%,-53,-4%,1%
SMILES,GLP1R cytotox,DRD3 antagonist,GLP-1R inv ag,DRD3 agonist,ClpP mod,GLP-1R agonist
O=[N+]([O-])c1cccc(/C=N/n2cnnc2)c1O,-7%,-55*,11%,-2,-1%,0%
CC(C)CCNC(=O)C(c1cccnc1)N(CCc1ccccc1)C(=O)Cn1nnc2ccccc21 (stereo not given),11%,-19,-6%,-4,18µM*,2%
Cc1cc(C(=O)NNc2ccc(F)cc2F)no1,?,3,2.8µM*,8,·,0%
CCOC(=O)C1CCCN(C/C=C/c2ccccc2[N+](=O)[O-])C1 (stereo not given),-11%,-64*,0%,-30,0%,-1%
O=C(c1cc(-c2cccs2)nc2ccccc12)N1CCN(S(=O)(=O)c2ccccc2)CC1,0%,29,-9%,10,25µM*,-13%
COc1cccc(C(C)(O)c2nc(-c3ccc(C)c(C)c3)cs2)c1 (stereo not given),2%,65,?,3,1%,-5%
COc1cc2nc(N3CCCN(C)CC3)nc(N(C)C)c2cc1OC,·,·,·,·,5%,·
COc1ccc(CCC(=O)Nc2ccc(OC)c(S(=O)(=O)N3CCCCC3)c2)cc1OC,-5%,11,9%,0,-1%,5%
CN(C/C=C\c1ccccc1)Cc1cccc2ccccc12,·,·,·,·,·,-1%
CCc1nn2c(=O)cc(COC(=O)c3ccccc3NC(=O)COc3ccc(F)cc3)nc2s1,3%,·,13%,1,-15%,·
Cc1cc(N2CCN(c3ccccc3)CC2)nc(-n2nc(C)cc2C)n1,-18%,-86*,-33%,-25,1%,-3%
O=C(Nc1cccc(-c2nnc(-c3ccco3)o2)c1)c1ccccc1,-24%,36,-46%,0,·,7%
O=C(c1cccc(Cl)c1)N1CCC(N2CCC(C(=O)N3CCOCC3)CC2)CC1,-3%,3,6%,4,·,0%
CN1CCN(C(=O)c2cccc3c(-c4ccc(F)c(F)c4)coc23)CC1,-2%,-100*,-25%,-12,2%,3%
CCOC(=O)c1c(C)[nH]c(CCC(=O)NCc2ccccc2C)c1C,-5%,·,7%,-7,0%,·
CNc1ncnc2c1ncn2[C@H]1CN(CCOC)C[C@@H](CO)O1,2%,-56*,35%,5,0%,-2%
Cc1cc(-c2csc(N)n2)c(C)n1CCc1ccccc1,-17%,-19,5%,32*,0%,-7%
CN(C(=O)CSc1nc(-c2ccccc2)no1)c1ccc(F)cc1,1%,·,-2%,4,1%,·
